Results: PubChem BioAssay
Results filed as inconclusive are left out. Calls of active or inactive are those of the source.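 The calls were made as follows, unless noted: active = viability loss from added drug above about 55%, and viability with drug at most 40%, in both replicates (limit read from the data, passing the limit was not always enough); inconclusive = both conditions met in only one replicate; inactive = neither replicate meets both conditions.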

Columns and labels:
[1] = Her2 expression decrease, cell viability multiplex – SKBR3 breast tumor cells, AlphaScreen, ATP viability, primary screen (AID 461;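 active = Her2 level under about 52% in both replicate screens, with viability over 70% of control, limit read from the data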;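 as to Her2 level: lower value means less Her2 protein in the cells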;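 as to viability: percent of carrier control wells set as 100% viability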); conditions: SKBR3 Her2 protein level, 18-24 h, measured here: SKBR3 viability, ATP luminescence, at 10 µM
[2] = target: Receptor tyrosine-protein kinase erbB-2 (Homo sapiens) (UniProt P04626); experiment: as above; conditions: 18-24 h, at 10 µM, stronger effect = lower value
[3] = reduced viability of SK-BR-3 breast cancer cells – cell-based, 24 h, human, pilot screen (AID 572;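 active = viability at or below 10% of carrier control in both of two separate runs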;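 also: compound exposure lasted between 18 and 24 h rather than exactly 24 h; 100% = carrier-treated control wells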); conditions: SK-BR-3 viability, CellTiter-Glo luminescence, at 10 µM, stronger effect = lower value
[4] = HUVEC growth inhibition – cell-based, human, primary screen (AID 575;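 active = viability at or below 30% in both replicate assays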;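 also: 100% = median of untreated cell wells with 0.1% DMSO on each plate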); conditions: HUVEC proliferation, CellTiter-Glo luminescence, 72 h; at 10 µM; stronger effect = lower value
[5] = H69AR cell proliferation blockers – human, duplicate replicates, primary screen (AID 580;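 active = viability at or under a set limit in both replicates, limit being median viability minus 3 SD, cut at about 48% in these data, passing the limit was not always enough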;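 also: 100% = mean luminescence of untreated wells and 0% = no signal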); conditions: H69AR lung tumor cells viability, ATP luminescence, 72 h; at 10 µM; stronger effect = lower value
[6] = MRP1 drug-resistance reversers in H69AR cells – cell-based, doxorubicin co-treatment, pilot screen (AID 601); conditions: CellTiter-Glo, 72 h, at 10 µM; for differential viability (reversal): stronger effect = higher value
[7] = yeast transport mutant growth inhibition pilot in 384-well plates, post-Golgi transport modulator project (AID 636; in the data active = inhibition above about 31%); conditions: absorbance 615 nm, about 18 h, stronger effect = higher value
[8] = growth suppression of yeast trafficking mutant, preliminary HTS, modulators of trafficking downstream of Golgi apparatus project, 1536-format plate, OD 615 nm (AID 637; in the data active = inhibition above about 30%); conditions: yeast transport mutant growth, absorbance 615 nm, 18 h; stronger effect = higher value
[9] = S. cerevisiae growth inhibition in permissive medium (OD615), pilot counter-assay for S. cerevisiae lifespan shortening project, permissive growth control (AID 705;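 active = growth inhibition above 25% in both replicates, a cutoff set 3 SD above the mean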); conditions: OD615, 24 h, at 10 µM, stronger effect = higher value
[10] = S. cerevisiae growth inhibition in restrictive medium, OD615, pilot screen, restrictive growth control, yeast lifespan reduction project (AID 706;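 active = growth inhibition above a set limit, 3 SD over mean compound inhibition, in both replicates, cut at about 43% in these data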;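 also: modified DeaD lifespan yeast strain shifted to restrictive glucose medium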); conditions: OD615, 48 h, at 10 µM, stronger effect = higher value
[11] = doxorubicin toxicity protection in MRP-1 cells – H69AR cells, CellTiter-Glo, duplicate, MRP-1 activator project, pilot screen (AID 807;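 active = viability increase at or above a cutoff of the median across tested compounds plus 3 SD, cut at about 8.5% in these data, passing the limit was not always enough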;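 also: compound pretreatment 18-22 h then 72 h combined with doxorubicin; 0% = doxorubicin alone and 100% = vehicle without doxorubicin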); conditions: H69AR viability with doxorubicin, CellTiter-Glo luminescence; at 10 µM; stronger effect = higher value
[12] = viability of HCT116 without oncogenic beta-catenin – human colon tumor cells, pilot screen (AID 823;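 active = cell viability at or below a set limit in both duplicate runs, the limit being the all-compound median minus 4 SD, cut at about 23% in these data, passing the limit was not always enough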;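 also: 0% = wells killed by 20 µM Hyamine and 100% = untreated DMSO cell wells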); conditions: HCT116 beta-catenin knockout viability, CellTiter-Glo, 60 h; at 10 µM; stronger effect = lower value
[13] = viability of PTEN-null HCT116 cells – cell-based, HCT116 clonal line, CellTiter-Glo, pilot screen (AID 824;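 active = viability at or below 27.92% in each of two runs, the all-compound median minus 4 SD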;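 also: 0% = 20 µM Hyamine control and 100% = vehicle cell control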); conditions: HCT116 PTEN-deleted viability, 60 h, at 10 µM, stronger effect = lower value
[14] = RAM pathway blockade in budding yeast – dse1pr::URA3 reporter, 5-FOA selection, pilot screen (AID 869;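 active = inhibition over a set limit, the all-compound mean plus 3 SD, in both replicate runs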;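 also: 0% = DMSO wells with no growth and 100% = 10 µM 1-NA-PP1 with full growth; RAM network block rescues cells from 5-FOA so hits raise OD615 growth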); conditions: S. cerevisiae dse1pr::URA3 5-FOA growth, OD615, 2 d; at 10 µM; stronger effect = higher value; strain carries analog-sensitive mutant Cbk1 kinase
[15] = RAM signaling pathway blockade in yeast – S. cerevisiae, Pdr1DBD-CYC8 efflux-inhibited sensitized strain, primary screen (AID 1298;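 active = RAM network inhibition above 8.4% in each of two replicates, 3 SD over the compound average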;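 also: 0% = DMSO untreated cells without growth and 100% = 10 µM 1-NA-PP1 full growth; higher means more yeast growth rescued from 5-FOA killing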); conditions: S. cerevisiae cbk1-as DSE1-URA3 strain, 5-FOA growth OD615, 2 d; at 50 µM; stronger effect = higher value
[16] = H69AR cells + 2 uM doxorubicin, measured here: viability with 2 uM doxorubicin, stronger effect = lower value
[17] = H69AR cells, compound alone cytotoxicity

Chain of Receptor tyrosine-protein kinase erbB-2 (Homo sapiens) (P04626 whole entry, looked up): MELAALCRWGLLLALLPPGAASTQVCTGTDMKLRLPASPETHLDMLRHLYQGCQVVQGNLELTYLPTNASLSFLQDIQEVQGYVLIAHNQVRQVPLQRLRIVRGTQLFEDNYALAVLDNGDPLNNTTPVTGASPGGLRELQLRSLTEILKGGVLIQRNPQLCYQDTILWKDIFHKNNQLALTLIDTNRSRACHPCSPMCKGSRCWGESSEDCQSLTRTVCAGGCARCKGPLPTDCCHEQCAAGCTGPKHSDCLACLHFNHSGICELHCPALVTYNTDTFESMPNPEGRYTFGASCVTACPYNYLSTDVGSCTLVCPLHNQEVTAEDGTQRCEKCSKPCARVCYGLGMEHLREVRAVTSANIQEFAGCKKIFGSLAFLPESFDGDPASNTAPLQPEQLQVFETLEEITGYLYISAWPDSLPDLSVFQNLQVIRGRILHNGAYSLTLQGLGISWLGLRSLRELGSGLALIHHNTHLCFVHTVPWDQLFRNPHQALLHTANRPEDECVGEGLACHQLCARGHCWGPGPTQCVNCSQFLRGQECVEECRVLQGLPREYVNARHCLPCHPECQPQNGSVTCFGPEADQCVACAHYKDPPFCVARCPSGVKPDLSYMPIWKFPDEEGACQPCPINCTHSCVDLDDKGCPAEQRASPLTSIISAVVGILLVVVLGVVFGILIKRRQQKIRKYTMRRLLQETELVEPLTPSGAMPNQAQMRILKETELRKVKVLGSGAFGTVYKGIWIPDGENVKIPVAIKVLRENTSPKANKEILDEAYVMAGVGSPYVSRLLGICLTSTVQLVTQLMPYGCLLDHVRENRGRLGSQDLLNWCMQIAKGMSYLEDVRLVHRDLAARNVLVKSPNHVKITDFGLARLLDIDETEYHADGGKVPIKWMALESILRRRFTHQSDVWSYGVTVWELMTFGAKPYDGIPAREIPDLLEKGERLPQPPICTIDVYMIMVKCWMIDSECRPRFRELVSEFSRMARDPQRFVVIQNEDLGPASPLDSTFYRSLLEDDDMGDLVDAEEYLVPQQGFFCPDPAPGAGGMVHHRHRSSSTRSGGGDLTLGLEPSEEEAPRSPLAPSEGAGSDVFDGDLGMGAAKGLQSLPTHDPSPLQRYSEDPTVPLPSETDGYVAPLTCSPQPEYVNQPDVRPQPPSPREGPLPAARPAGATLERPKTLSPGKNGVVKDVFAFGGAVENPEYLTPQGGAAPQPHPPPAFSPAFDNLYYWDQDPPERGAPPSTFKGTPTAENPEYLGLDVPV

Row | SMILES | viability [1] | Her2 level [2] | viability [3] | viability [4] | viability [5] | differential viability (reversal) ([6]; H69AR cells + 2 uM doxorubicin) | viability [6, 16] | viability [6, 17] | inhibition [7] | inhibition [8] | growth inhibition [9] | growth inhibition [10] | viability increase [11] | viability [12] | viability [13] | inhibition [14] | RAM network inhibition [15]
1 | CNC(=O)c1ccsc1NC(=O)c1ccccc1 | 88.5% | 74% (inactive) | 88.5% (inactive) | 83.8% (inactive) | 80.8% (inactive) | -3.68% (inactive) | 84.5% | 80.8% | -4.8% (inactive) | -3.5% (inactive) | 14.6% (inactive) | 14.5% (inactive) | -0.77% (inactive) | 102% (inactive) | 95.2% (inactive) | 1.97% (inactive) | -1.39% (inactive)
2 | O=C(NCCSc1c[nH]c2ccccc12)c1ccco1 | 112% | 93.5% (inactive) | 112% (inactive) | 64.5% (inactive) | 65.1% (inactive) | -25.6% (inactive) | 90.6% | 65.1% | -4.8% (inactive) | 0% (inactive) | -5% (inactive) | -2.81% (inactive) | -6.06% (inactive) | 102% (inactive) | 91.6% (inactive) | 1.83% (inactive) | 0.88% (inactive)
3 | COc1ccccc1CNC(=O)C1CCCN(S(=O)(=O)c2cccc3cccnc23)C1 (stereo unspecified) | 92.5% | 98.5% (inactive) | 92.5% (inactive) | 111% (inactive) | 92% (inactive) | -0.39% (inactive) | 92.3% | 92% | -4.53% (inactive) | -2.17% (inactive) | -5.17% (inactive) | -12.7% (inactive) | -3.42% (inactive) | 90.6% (inactive) | 91.6% (inactive) | 3.08% (inactive) | 6.37% (inactive)
4 | Nc1[nH]nc2nc(N3CCCC3)nc(-c3ccccc3)c12 | 113% | 97.5% (inactive) | 113% (inactive) | 92% (inactive) | 95.6% (inactive) | 7% (inactive) | 88.6% | 95.6% | -6.27% (inactive) | 2.1% (inactive) | -6.15% (inactive) | -9.01% (inactive) | -4.09% (inactive) | 99% (inactive) | 90.9% (inactive) | 0.285% (inactive) | -0.16% (inactive)
5 | O=C(c1ccc2nc(N3CCOCC3)sc2c1)N1CCCC1 | 94% | 96% (inactive) | 94% (inactive) | 93.6% (inactive) | 108% (inactive) | 18.8% (inactive) | 89.4% | 108% | -1.41% (inactive) | 9.17% (inactive) | -2.18% (inactive) | -7.76% (inactive) | -2.73% (inactive) | 99.1% (inactive) | 95.4% (inactive) | -0.14% (inactive) | 1.02% (inactive)
6 | CCOC(=O)c1ccc(NC(=O)Cn2cc3c(n2)CCC(C)C3)cc1 (stereo unspecified) | 91.5% | 92% (inactive) | 91.5% (inactive) | 91.4% (inactive) | 91.9% (inactive) | -7.62% (inactive) | 99.5% | 91.9% | -2.8% (inactive) | -2.13% (inactive) | -3.82% (inactive) | 5.5% (inactive) | 0.35% (inactive) | 102% (inactive) | 106% (inactive) | 1.92% (inactive) | 6.92% (inactive)
7 | CCOC(=O)c1cc2c(=O)n3ccccc3nc2n(Cc2ccccc2)c1=N | 77% | 75.5% (inactive) | 77% (inactive) | 84.2% (inactive) | 83.8% (inactive) | -4.5% (inactive) | 88.3% | 83.8% | -4.86% (inactive) | -3.28% (inactive) | -1.11% (inactive) | -8.62% (inactive) | -3.3% (inactive) | 77.1% (inactive) | 71.1% (inactive) | 2.4% (inactive) | 0.09% (inactive)
8 | CC1Cc2nc(SCC(=O)Nc3nccs3)n(C)c(=O)c2S1 (stereo unspecified) | 90% | 89% (inactive) | 90% (inactive) | 72.7% (inactive) | 77.8% (inactive) | -0.05% (inactive) | 77.8% | 77.8% | -5.07% (inactive) | -1.67% (inactive) | -2.9% (inactive) | -5.05% (inactive) | -2.52% (inactive) | 105% (inactive) | 96.7% (inactive) | 1.56% (inactive) | 6.27% (inactive)
9 | CCC(C)NC(=O)C1c2cc(OC)c(OC)cc2C(=O)N(C)C1c1ccc(OC)cc1 (stereo unspecified) | 96% | 90% (inactive) | 96% (inactive) | 108% (inactive) | 108% (inactive) | 10.2% (inactive) | 97.6% | 108% | -8.77% (inactive) | -10.2% (inactive) | -5.75% (inactive) | -9.85% (inactive) | -1.38% (inactive) | 96% (inactive) | 95.3% (inactive) | 0.92% (inactive) | 0.81% (inactive)
10 | CCOc1ccc2nc(Nc3nc4c(c(=O)[nH]3)CCC4)nc(C)c2c1 | 99.5% | 99% (inactive) | 99.5% (inactive) | 98.4% (inactive) | 103% (inactive) | 5.67% (inactive) | 97.7% | 103% | -4% (inactive) | 1.83% (inactive) | -9.17% (inactive) | 9.05% (inactive) | 0.54% (inactive) | 93.8% (inactive) | 96.4% (inactive) | 1.01% (inactive) | 3.45% (inactive)
11 | Cn1nnc2cc(C(=O)N3CCCCCC3)ccc21 | 81.5% | 99.5% (inactive) | 81.5% (inactive) | 81.7% (inactive) | 105% (inactive) | 10.6% (inactive) | 94.3% | 105% | -4.73% (inactive) | -6.23% (inactive) | -10.5% (inactive) | -19.7% (inactive) | -0.53% (inactive) | 109% (inactive) | 96% (inactive) | 0.345% (inactive) | 1.87% (inactive)
12 | CCOC(=O)C1CCN(c2c(NC3CCCc4ccccc43)c(=O)c2=O)CC1 (stereo unspecified) | 82% | 106% (inactive) | 82% (inactive) | 106% (inactive) | 87.7% (inactive) | 0.54% (inactive) | 87.2% | 87.7% | 1.41% (inactive) | 0.67% (inactive) | 6.77% (inactive) | -3.4% (inactive) | -1.77% (inactive) | 102% (inactive) | 96.8% (inactive) | -0.155% (inactive) | 0% (inactive)
13 | O=C(c1cc2ccccc2oc1=O)N1CCN(c2ccc(N3CCOCC3)nn2)CC1 | 98% | 118% (inactive) | 98% (inactive) | 88.5% (inactive) | 101% (inactive) | 7.39% (inactive) | 93.9% | 101% | -0.77% (inactive) | -2% (inactive) | 5.29% (inactive) | -7.26% (inactive) | -1.81% (inactive) | 101% (inactive) | 96.6% (inactive) | 0.885% (inactive) | -0.58% (inactive)
14 | Cc1ccc(S(=O)(=O)NCCSc2nnnn2-c2ccc(C(N)=O)cc2)cc1 | 116% | 101% (inactive) | 116% (inactive) | 126% (inactive) | 101% (inactive) | -1.94% (inactive) | 103% | 101% | 0.53% (inactive) | -2.17% (inactive) | -3.29% (inactive) | -2.84% (inactive) | -1.69% (inactive) | 92.1% (inactive) | 89.8% (inactive) | -0.71% (inactive) | 1.74% (inactive)
15 | CCN(CC)C(=O)Cn1ncc2c1-c1ccccc1OC2 | 84.5% | 112% (inactive) | 84.5% (inactive) | 98.3% (inactive) | 100% (inactive) | 15.7% (inactive) | 84.7% | 100% | -0.64% (inactive) | 1.33% (inactive) | -13.3% (inactive) | -11.6% (inactive) | 0.84% (inactive) | 105% (inactive) | 100% (inactive) | 2.26% (inactive) | -2.31% (inactive)
16 | O=C(NC1CCCC1)C1CCCN(S(=O)(=O)c2cccc3cccnc23)C1 (stereo unspecified) | 102% | 116% (inactive) | 102% (inactive) | 115% (inactive) | 98.8% (inactive) | 3.92% (inactive) | 94.8% | 98.8% | -5.07% (inactive) | 4.33% (inactive) | -9.46% (inactive) | 1.54% (inactive) | -1.04% (inactive) | 100% (inactive) | 99.3% (inactive) | 0.7% (inactive) | 5.53% (inactive)
17 | COc1cccc(NC(=O)c2nnn(Cc3ccc(Br)cc3F)c2N)c1 | 98% | 89% (inactive) | 98% (inactive) | 59.4% (inactive) | 72% (inactive) | 2.77% (inactive) | 69.2% | 72% | -3.33% (inactive) | 2.46% (inactive) | -7.21% (inactive) | -5.7% (inactive) | -0.51% (inactive) | 94.5% (inactive) | 95.7% (inactive) | 1.61% (inactive) | 5.85% (inactive)
18 | COc1cccc(-c2cc(C(=O)N3CCCCCC3)no2)c1 | 98.5% | 94% (inactive) | 98.5% (inactive) | 77.4% (inactive) | 85.9% (inactive) | 8.21% (inactive) | 77.7% | 85.9% | -5.2% (inactive) | 2.83% (inactive) | -12.5% (inactive) | -18.2% (inactive) | -0.05% (inactive) | 96.6% (inactive) | 90.9% (inactive) | 0.305% (inactive) | 0.68% (inactive)
